# Experimental data: PubChem BioAssay AID626 (Vanderbilt High Throughput Screening Facility, 2007)
# The campaign covered roughly 64,000 compounds. About 1,900 (3%) were called active. This excerpt belongs to a sample that is enriched for actives. Unmarked numbers belong to inactive results.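 Rule for the calls: active = fluorescence rise, raw or as B-score row- and column-corrected plate score, outside the 99.7% band of its plate's samples, either direction; inactive = the rest.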
# Test system: Muscarinic acetylcholine receptor M1
# Test: direct activation of M1 receptor calcium signal – CHO-M1 cells, Fluo-4 calcium, agonist mode, primary screen (AID 626)
# Details: Fluo-4 calcium fluorescence, at 10 µM, stronger effect = higher value
row,Structure (SMILES),B-score
1,COc1ccc(CN(C(=O)c2cccs2)c2nccs2)cc1OC,-0.233
2,Cc1nc2nc(CSc3nc4ccccc4s3)cc(=O)n2[nH]1,0.684
3,O=S(=O)(Nc1ccccn1)c1ccc(Oc2ccccc2)cc1,-0.897
4,COc1ccc(S(=O)(=O)N2CCN(C(=O)c3cccs3)CC2)cc1OC,-1.5
5,CCN(CC)CCN1C(=O)C(=O)/C(=C(/O)c2ccc(OC)c(OC)c2)C1c1ccccn1 (configuration not stated),-0.817
6,COC(=O)c1cn(CC(=O)NCc2cccs2)c2ccccc12,-0.913
7,Cc1ccc(NC2=NC(c3ccccc3)n3c(nc(C)cc3=O)N2)cc1 (configuration not stated),-0.0683
8,O=C(CSc1nnc(Cn2cnc3ccccc32)o1)c1ccccc1,2.49 (active)
9,CCc1ccc(N(CC)c2ncnc3nc[nH]c23)cc1,0.205
10,O=C(Nc1cccc(-c2nnc(-c3ccccc3)o2)c1)C1CCCO1 (configuration not stated),8.44 (active)
11,O/N=C1\CC2(Cc3nonc31)OCCO2,-0.542
12,Cc1ccccc1CN1CCN(C(=O)c2cccc(F)c2)CC1,-0.152
13,COc1ccc(NS(=O)(=O)c2ccc(NC(C)=O)cc2)cc1OC,0.127
14,COc1ccc(CCNc2ncnc3nc[nH]c23)cc1OC,-0.961
15,CCOC(=O)Nc1ccc2c(c1)N(C(=O)CN1CCN3CCCC3C1)c1ccccc1CC2 (configuration not stated),0.0902
16,CCOC(=O)c1c(C2CC2)csc1NC(=O)CSCc1c(C)noc1C,0.602
17,CCOc1ccc2cc(C#N)c(SCC(=O)OC)nc2c1,-0.798
18,COc1ccccc1NC1=NC(c2ccc(Cl)cc2)N=C(N)N1 (configuration not stated),2.75 (active)
19,COCC(C)n1c(SCc2ccc(C(=O)OC)o2)nc2ccccc2c1=O (configuration not stated),1.47
20,Cc1oc(CC(C)C)c(CN2CCCC2)c1C(=O)O,0.845
21,CC(=O)OC(C)C[N+](C)(C)C (configuration not stated),53.8 (active)
22,Cc1nc2sc(C(c3ccco3)N3CCC4(CC3)OCCO4)c(O)n2n1 (configuration not stated),-0.0511
23,O=S(=O)(CCc1nc2ccccc2o1)c1ccc(Cl)cc1,0.134
24,O=C(c1ccco1)N1CCN(CC(=O)N(C2CCCCC2)C2CCS(=O)(=O)C2)CC1 (configuration not stated),1.21
25,CCCC(=O)NC(C)C(c1cccs1)N1CCN(c2ccccc2)CC1 (configuration not stated),-0.223
26,COCCCNC(=O)c1c(F)c(F)c(F)c(F)c1F,0.0183
27,CC(C)(C)n1nnnc1C(c1cccs1)N(Cc1cccnc1)CC1CCCO1 (configuration not stated),0.0241
